Data on eleven compounds can be found in PubChem BioAssay.

The nature of experiment [1]: E. coli DRC41 culture turbidity changes, primary screen, E. coli filamentation inducer project, strain DRC41, OD650, 48 h (AID 1152).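 Note: E. coli MC1000 strain DRC41 lacking acrAB efflux pump and sulA.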 As to conditions: E. coli DRC41 (acrAB sulA), higher = more signal, called active from +8 up or from −8 down.
Experiment [2] can be described thus: small-molecule binders of probe aLefty1, primary screen, biochemical, small-molecule microarray, 635/667 nm fluorescence (AID 1153).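 Note: score merges spot fluorescence with signal-to-noise ratio from the scanned slide images.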 The following applies: higher = more signal.
The nature of experiment [3]: PSAC antagonists in infected red cells, primary screen, cell-based, P. falciparum Indochina, OD700, 1 h (AID 1154). The following applies: P. falciparum Indochina infected RBC osmotic lysis, higher = more signal, called active from +8 up or from −8 down.
Experiment [4] can be described thus: PSAC antagonists in infected red cells, primary screen, cell-based, P. falciparum Indochina, OD700, 2 h (AID 1155).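 Note: lysis reports solute entry through the parasite surface anion channel PSAC; channel blockers reduce lysis of infected cells.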 As to conditions: P. falciparum Indochina infected erythrocytes, osmotic lysis OD700; higher = more signal, called active from +8 up or from −8 down.
A short description of experiment [5]: osmotic lysis modulators in infected erythrocytes, primary screen, PSAC antagonist project, cell-based, P. falciparum Indochina, OD700, 3 h (AID 1156). The following applies: higher = more signal, called active from +8 up or from −8 down.
Experiment [6] in a line: PSAC antagonists in infected red cells, primary screen, cell-based, P. falciparum Indochina, OD700, 18 h (AID 1157). As to conditions: P. falciparum Indochina infected erythrocytes, osmotic lysis OD700, 18 h; higher = more signal, called active from +8 up or from −8 down.
The nature of experiment [7]: modulators of S6 phosphorylation in cells, primary screen, cell-based, A549, cytoblot, luminescence, serum-stimulated (AID 1158).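 Note: serum-stimulated A549 lung adenocarcinoma cells; signal is phosphorylated S6 detected by cytoblot immunostaining with HRP secondary.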 As to conditions: A549 phospho-S6 cytoblot, 5 h, higher = more signal.
The target in experiment [8] is NADPH oxidase 2 (Homo sapiens) (UniProt P04839). The experiment in a line: NOX2-dependent H2O2 signal modulators, primary screen, NOX inhibitor project, cell-based, HEK293-NOX2, PMA-stimulated, Amplex Red fluorescence (AID 1159). Note: test concentration not given here. The following applies: 45 min, higher = more signal, called active from +8 up or from −8 down.
NADPH oxidase 2 (Homo sapiens), sequence (P04839 whole entry, looked up): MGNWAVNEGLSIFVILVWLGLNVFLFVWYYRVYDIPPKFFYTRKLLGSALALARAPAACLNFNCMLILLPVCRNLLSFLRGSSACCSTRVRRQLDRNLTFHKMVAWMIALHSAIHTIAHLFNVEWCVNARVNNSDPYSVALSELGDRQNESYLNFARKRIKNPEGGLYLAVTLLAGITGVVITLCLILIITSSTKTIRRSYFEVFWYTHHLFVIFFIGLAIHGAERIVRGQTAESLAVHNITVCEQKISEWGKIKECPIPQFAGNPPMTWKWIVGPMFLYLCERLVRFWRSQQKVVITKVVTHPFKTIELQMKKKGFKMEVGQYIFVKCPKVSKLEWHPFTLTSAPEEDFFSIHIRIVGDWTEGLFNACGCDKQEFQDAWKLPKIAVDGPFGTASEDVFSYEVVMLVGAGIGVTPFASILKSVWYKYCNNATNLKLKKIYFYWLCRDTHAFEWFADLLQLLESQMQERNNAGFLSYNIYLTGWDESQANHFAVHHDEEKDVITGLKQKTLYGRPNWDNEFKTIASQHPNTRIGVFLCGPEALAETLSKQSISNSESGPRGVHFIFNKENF
The target of experiment [9] is NADPH oxidase 4 (Homo sapiens) (UniProt Q9NPH5). The experiment in a line: NOX4-dependent H2O2 signal modulators, primary screen, NOX inhibitor project, cell-based, HEK293-NOX4, tetracycline-induced, Amplex Red fluorescence (AID 1160). The following applies: 45 min, higher = more signal, called active from +8 up or from −8 down.
NADPH oxidase 4 (Homo sapiens), sequence (Q9NPH5 whole entry, looked up): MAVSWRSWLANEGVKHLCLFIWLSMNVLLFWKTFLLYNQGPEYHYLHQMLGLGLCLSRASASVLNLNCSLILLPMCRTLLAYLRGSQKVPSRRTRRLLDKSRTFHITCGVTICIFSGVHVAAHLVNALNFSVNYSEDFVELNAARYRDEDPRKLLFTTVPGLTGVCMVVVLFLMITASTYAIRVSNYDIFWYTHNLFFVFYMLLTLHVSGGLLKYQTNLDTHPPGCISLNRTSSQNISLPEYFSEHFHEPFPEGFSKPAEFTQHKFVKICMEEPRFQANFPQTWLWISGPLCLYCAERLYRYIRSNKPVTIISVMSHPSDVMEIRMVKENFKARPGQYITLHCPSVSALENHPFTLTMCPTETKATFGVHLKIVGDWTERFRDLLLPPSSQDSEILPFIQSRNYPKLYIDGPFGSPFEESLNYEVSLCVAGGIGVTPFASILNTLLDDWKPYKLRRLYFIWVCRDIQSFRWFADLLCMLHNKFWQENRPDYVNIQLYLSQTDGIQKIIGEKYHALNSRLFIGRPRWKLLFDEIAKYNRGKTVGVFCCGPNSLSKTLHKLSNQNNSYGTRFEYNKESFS
Experiment [10] has as its target NADPH oxidase 5 (Homo sapiens) (UniProt Q96PH1). The experiment in a line: NOX5-dependent H2O2 signal modulators, primary screen, NOX inhibitor project, cell-based, HEK293-NOX5, Amplex Red fluorescence (AID 1161). As to conditions: HEK293-NOX5, ionomycin, 45 min, higher = more signal.

Calls of active or inactive are those of the source.

NADPH oxidase 5 (Homo sapiens), sequence (Q96PH1 whole entry, looked up): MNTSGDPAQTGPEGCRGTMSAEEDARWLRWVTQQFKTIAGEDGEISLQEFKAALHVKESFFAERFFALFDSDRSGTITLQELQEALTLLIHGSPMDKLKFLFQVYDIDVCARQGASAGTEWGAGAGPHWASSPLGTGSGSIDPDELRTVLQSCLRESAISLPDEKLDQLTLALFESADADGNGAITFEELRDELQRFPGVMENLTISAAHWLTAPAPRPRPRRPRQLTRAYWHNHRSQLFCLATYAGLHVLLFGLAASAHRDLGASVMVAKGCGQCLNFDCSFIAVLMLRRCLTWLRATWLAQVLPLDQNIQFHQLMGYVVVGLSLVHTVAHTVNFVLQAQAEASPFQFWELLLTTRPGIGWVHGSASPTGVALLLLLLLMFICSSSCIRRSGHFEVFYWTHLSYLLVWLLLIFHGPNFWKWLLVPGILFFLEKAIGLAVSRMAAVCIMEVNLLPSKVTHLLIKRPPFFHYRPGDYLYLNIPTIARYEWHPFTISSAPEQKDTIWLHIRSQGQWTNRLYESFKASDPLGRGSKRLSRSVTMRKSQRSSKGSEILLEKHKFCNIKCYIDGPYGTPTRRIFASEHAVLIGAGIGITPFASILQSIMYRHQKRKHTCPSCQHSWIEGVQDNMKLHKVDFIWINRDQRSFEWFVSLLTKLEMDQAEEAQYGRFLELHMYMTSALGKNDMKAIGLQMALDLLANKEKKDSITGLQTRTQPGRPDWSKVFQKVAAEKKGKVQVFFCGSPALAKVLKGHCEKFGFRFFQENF

Consider `O=C1O[C@@H](c2ccccc2)[C@@H](c2ccccc2)N2[C@@H](c3ccccc3OCCO)[C@]3(C(=O)Nc4ccc(C#CC5(O)CCCCCC5)cc43)[C@@H](C(=O)N3CCN(c4ncccn4)CC3)[C@H]12`, for which the z-score in experiment [1] was 0.691 (inactive); in [3] it was 1.89 (inactive); in [4], 1.66 (inactive); in experiment [5], 2.21 (inactive); in [6], 1.18 (inactive); in experiment [7] it was -0.451. The z-score in experiment [8] is 0.814 (inactive); in [9] it was 0.343 (inactive); in [10], 1.93. This compound showed a composite z-score in experiment [2] of -0.0141.

As for `COc1cc(CO)cc(I)c1O[C@H]1C=C(C(=O)NCCO)C[C@@H](NC[C@@H]2CCCO2)[C@@H]1O`, the z-score in experiment [1] is 2.35 (inactive); in [3], 3.81 (inactive); in [4], 0.585 (inactive); in experiment [5] it was 1.4 (inactive); in experiment [6], 0.303 (inactive); in experiment [7], 0.687. Besides, the z-score in experiment [8] was -0.144 (inactive); in experiment [9] it was 0.492 (inactive); in experiment [10] it was -0.0544. In experiment [2], this compound had a composite z-score of -0.0075.

For `CC(CO)N1C(=O)[C@@H]2C3C(=O)OCCC/C=C\[C@H]3OC23C=CCN(CCN2CCOCC2)C(=O)[C@@H]13` (stereo not given in full), the z-score in experiment [1] is 0.253 (inactive); in experiment [3] it was 0.901 (inactive); in experiment [4], 0.0448 (inactive); in experiment [5], 1.7 (inactive); in [6] it was 0.01 (inactive); in experiment [7], 0.0058. In addition, the values for the z-score in [8], in experiment [9] and in experiment [10] were 0.238 (inactive), -0.398 (inactive) and 1.05, respectively. In experiment [2], this compound returned a composite z-score of -0.348.

As to `C=C(CCCC)C(=O)CC[C@H](OC(=O)c1cccnc1)c1ccc(OCCO)cc1`, the z-score was -0.646 (inactive) in experiment [1]; 24.3 (active) in experiment [3]; 6.53 (inactive) in experiment [4]; 1.8 (inactive) in experiment [5]; 1.39 (inactive) in [6]; 0.178 in [7]. The z-score in [8] was -1.12 (inactive); in experiment [9], 0.000526 (inactive); in [10], -2.09. The composite z-score in experiment [2] was -0.0316.

`COc1ccc(C(O)C2C=CC3C(=O)N(C)C(=O)C3N2N(c2ccccc2)c2ccccc2)c2ccccc12` (stereo not given): the z-score was -1.24 (inactive) in experiment [1]; 1.24 (inactive) in [3]; 1.4 (inactive) in experiment [4]; 0.39 (inactive) in [5]; 1.32 (inactive) in experiment [6]; -1.19 in experiment [7]. For the same compound, the z-score was -0.549 (inactive) in [8], -0.247 (inactive) in [9] and -0.716 in [10]. Further, the composite z-score in experiment [2] came out at 0.407.

With `C=C(CCCC)/C(=C/C[C@@H](OC(C)=O)c1cccc(OCCO)c1)c1cnc2ccccc2c1`, the z-score is 0.776 (inactive) in experiment [1]; 23.6 (active) in [3]; 6.35 (inactive) in experiment [4]; 2.48 (inactive) in experiment [5]; 1.51 (inactive) in experiment [6]; 0.237 in [7]. The figures for the z-score in [8], in experiment [9] and in [10] were -2.25 (inactive), -0.934 (inactive) and -2.22, respectively. Also, the composite z-score in experiment [2] worked out at 0.201.

As for `CC(c1ccccc1)C(O)C1C=CC2C(=O)N(c3ccccc3)C(=O)C2N1Nc1ccccc1` (stereo not given), the z-score in experiment [1] is -1.08 (inactive); in [3] it was 4.6 (inactive); in [4], 0.386 (inactive); in experiment [5], 2.47 (inactive); in experiment [6], -1.35 (inactive); in experiment [7] it was 1.95. Also, the z-score in [8] was -3.18 (inactive); in experiment [9] it was -4.79 (inactive); in experiment [10], -5.54. The same compound yielded a composite z-score in experiment [2] of 1.05.

With `Cc1ccc(S[C@]2(C(=O)O)CC(=O)N(Cc3ccccc3C(F)(F)F)[C@@H]2c2ccc(CO)cc2I)cc1`, the z-score in [1] is -1.17 (inactive); in experiment [3], 6.52 (inactive); in [4], 0.427 (inactive); in experiment [5], 0.591 (inactive); in experiment [6], 0.402 (inactive); in [7] it was 0.0721. Moreover, the z-score is 1.63 (inactive) in experiment [8], -1.72 (inactive) in experiment [9] and 1.12 in experiment [10]. This compound also showed a composite z-score in [2] of 0.737.

Regarding `CCOC(=O)C1=CC[C@@H](c2ccc(C(F)(F)F)cc2)N(S(=O)(=O)c2ccc(C)cc2)[C@H]1c1ccccc1`, the z-score in experiment [1] was -0.734 (inactive); in experiment [3] it was 1.62 (inactive); in experiment [4], 1.61 (inactive); in experiment [5], 0.84 (inactive); in experiment [6], 0.828 (inactive); in [7] it was -0.356. The z-score was 0.803 (inactive) in experiment [8], -0.658 (inactive) in experiment [9] and -0.601 in experiment [10]. The compound also came in with a composite z-score in experiment [2] of 0.373.

Turning to `COC(=O)C(CC#Cc1ccc2c(c1)[C@]1(C(=O)N2)[C@H](c2ccccc2OCCO)N2[C@H](c3ccccc3)[C@H](c3ccccc3)OC(=O)[C@H]2[C@@H]1C(=O)O)C(=O)OC`, the z-score in experiment [1] was 0.456 (inactive); in experiment [3], 4.94 (inactive); in experiment [4] it was 0.569 (inactive); in [5] it was -7.69 (inactive); in [6], -0.0236 (inactive); in [7] it was -0.13. Moreover, the z-score is 1.79 (inactive) in experiment [8], -0.0833 (inactive) in [9] and 0.036 in experiment [10]. The compound further came in with a composite z-score in experiment [2] of 0.169.

With `C=CCC(OC(C)=O)[C@@H]1[C@@H](N(Cc2ccc(-c3ccccc3)cc2)C(=O)Cc2ccc(F)cc2)c2cc(OCCCO)ccc2N1C(=O)c1ccc2ccccc2c1` (stereo not given in full), the z-score is 0.185 (inactive) in experiment [1]; -0.0408 (inactive) in experiment [3]; 0.345 (inactive) in experiment [4]; -0.348 (inactive) in [5]; 0.703 (inactive) in [6]; -0.0772 in experiment [7]. Further, the z-score in experiment [8] was 0.719 (inactive); in experiment [9], 0.587 (inactive); in experiment [10] it was 1.82. In [2], this compound gave a composite z-score of 0.193.
